HP1b chromo inh: HTS for Inhibitors of HP1-beta Chromodomain Interactions with Methylated Histone Tails. Chromobox protein homolog 1 (Homo sapiens), P83916. AlphaScreen HP1-beta / biotin-H3K9me3 peptide binding. Potency, µM (titrated, usually from 114 µM), usual class: inhibitors. 390,000 compounds, 0.56% hits; further: nearly all actives have a fitted effect of over 70% in size
Target sequence (P83916 whole entry, looked up): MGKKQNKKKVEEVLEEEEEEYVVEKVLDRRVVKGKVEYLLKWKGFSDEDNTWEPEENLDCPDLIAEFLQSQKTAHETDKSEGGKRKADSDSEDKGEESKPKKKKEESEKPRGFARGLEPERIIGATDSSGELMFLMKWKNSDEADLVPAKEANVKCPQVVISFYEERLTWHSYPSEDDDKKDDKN
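HP1-beta protein (50 nM final) preincubated 30 min at room temperature with biotinylated H3(1-18)K9me3 peptide (50 nM) in PBS pH 7.4, 0.01% Tween-20, then compound added for 30 min. AlphaScreen streptavidin donor/nickel chelate acceptor beads (10 ug/mL final), 30 min dark, luminescence read.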
BAZ2B block: qHTS Assay for Inhibitors of BAZ2B | Bromodomain adjacent to zinc finger domain protein 2B (Homo sapiens), Q9UIF8 | AlphaScreen BAZ2B-H3K14Ac peptide displacement | Potency, µM (top dose mostly 114 µM), actives largely listed as inhibitors | 360,000 compounds, 4.4% hits | AID 504333, 2011; further: nearly all actives have a fitted effect of over 60% in size
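In this displacement format the biotinylated H3(5-23) peptide acetylated at Lys14 serves as ligand at 50 nM, with BAZ2B at 50 nM in PBS pH 7.4 containing 0.01% Tween-20. Donor and acceptor beads are 10 ug/mL final.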
JMJD2A Tudor: qHTS Assay for Inhibitors of JMJD2A-Tudor Domain | Lysine-specific demethylase 4A (Homo sapiens), O75164 | AlphaScreen JMJD2A-Tudor / H3K4me3 peptide binding | Potency, µM (highest dose often 114 µM), actives largely listed as inhibitors | 390,000 compounds, 4.4% hits; further: nearly all actives have a fitted effect of over 50% in size
PI5P4K alpha inh: qHTS for Inhibitors of phosphatidylinositol 5-phosphate 4-kinase (PI5P4K). PI5P4Kalpha enzyme, ADP-Glo luminescence, 60 min; active compounds read low. AID 652105, 2013. max response, %. 330,000 compounds, 1.2% hits. Phosphatidylinositol 5-phosphate 4-kinase type-2 alpha (Homo sapiens), P48426; active means max response of -50% or lower; inconclusive means between -30% and -50%; inactive means -30% or higher; further: value at the top dose of about 77 µM
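ADP-Glo luminescence end-point read after a 60 min room-temperature kinase reaction of PI5P4Kalpha plus substrate, initiated with ATP at 5 microM final. Buffer: 0.038 M HEPES pH 7.4, EGTA, 0.1% CHAPS, 5% DMSO.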
G9a block: qHTS Assay for Inhibitors of Histone Lysine Methyltransferase G9a; Histone-lysine N-methyltransferase EHMT2 (Homo sapiens), Q96KQ7; Potency, µM (series often up to 102 µM), most hits filed as inhibitors; 350,000 compounds, 8.8% hits; AID 504332, 2011; G9a H3K9 monomethylation, AlphaScreen, 2 h; further: nearly all actives have a fitted effect of over 75% in size
Target sequence (Q96KQ7 913-1193 limits assumed): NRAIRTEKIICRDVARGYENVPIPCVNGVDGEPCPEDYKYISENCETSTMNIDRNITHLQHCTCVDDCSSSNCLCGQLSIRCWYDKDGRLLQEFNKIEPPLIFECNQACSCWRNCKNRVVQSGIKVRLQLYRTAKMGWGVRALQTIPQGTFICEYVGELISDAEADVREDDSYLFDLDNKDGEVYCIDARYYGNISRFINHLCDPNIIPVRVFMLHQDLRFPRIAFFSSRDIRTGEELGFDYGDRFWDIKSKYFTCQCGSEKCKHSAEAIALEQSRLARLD
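AlphaScreen detection with an anti-monomethyl H3K9 antibody quantified product after a 2 h room-temperature reaction containing 500 nM biotinylated H3K9 peptide, 20 µM SAM and 20 nM enzyme, which had been preincubated 15 min with compound.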
L3MBTL1 inh: qHTS Assay for the Inhibitors of L3MBTL1; AlphaScreen L3MBTL1–H3K9me1 peptide binding; Potency, µM (top dose mostly 57.1 µM), most hits filed as inhibitors; 230,000 compounds, 0.66% hits; further: nearly all actives have a fitted effect of over 60% in size
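AlphaScreen proximity signal between nickel-chelate acceptor and streptavidin donor beads (final 10 ug/mL) reports binding of 50 nM L3MBTL1 to 75 nM biotin-H3 K9me1 peptide; complex incubated with compounds 30 min at room temperature; cefsulodin titration as control.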
Large screens that a line does not name were inactive. Rows were chosen to be rich in hits. Some 11% of all compounds tested hit in one or more screens of this group. Unless noted, the call rests on the fitted dose curve; in most records, active means well fitted inhibition curve with a large enough effect; inconclusive means small, poorly fitted or top-dose-only effect; inactive means no such curve, though single readings can be large or run the other way.

CCOCC(O)CNc1ccccc1 (stereo not given)	none
CCOc1cc(CNCCSc2nnnn2-c2ccccc2)cc(Cl)c1OC	none (no result: PI5P4K alpha inh, L3MBTL1 inh)
COCCSc1ccccc1C(=O)Nc1cccnc1	G9a block 1.6µM (no result: L3MBTL1 inh)
CN1C[C@@H]2C[C@H]1CN2c1cc2c(cc1F)c(=O)c(C(=O)O)cn2C1CC1	none (no result: HP1b chromo inh, BAZ2B block, JMJD2A Tudor, PI5P4K alpha inh, L3MBTL1 inh)
CN(C)S(=O)(=O)c1ccc(C(=O)Nc2nnc(SCc3ccccc3)s2)cc1	none
CCOc1ccc(CCNC(=O)Cn2c(=O)c3cccn3c3ccc(F)cc32)cc1OCC	none (no result: PI5P4K alpha inh, L3MBTL1 inh)
CCOc1ccc(-c2nc(CSCC(=O)N3CCN(C(=O)c4ccco4)CC3)c(C)o2)cc1	G9a block 50.1µM
COc1ccc(Nc2nc(-c3c[nH]c4ccccc34)cs2)cc1	BAZ2B block 44.7µM, G9a block inconclusive
O=C(Cn1nc(-c2ccc(Cl)cc2)c2ccccc2c1=O)NCC1CCCO1 (stereo not given)	HP1b chromo inh inconclusive, JMJD2A Tudor 35µM
CNCc1ccccc1Sc1cc(O)ccc1O	HP1b chromo inh 10µM, BAZ2B block 35µM, JMJD2A Tudor 18µM, PI5P4K alpha inh inconclusive, G9a block 1µM
COc1ccc(Cn2c(=O)c3oc4ccccc4c3n(CC(=O)Nc3cc(C)cc(C)c3)c2=O)cc1	none (no result: PI5P4K alpha inh, L3MBTL1 inh)
CC(=O)c1ccc(NC(=O)CSc2ccc3nc(-c4ccccc4)cn3n2)cc1	none (no result: PI5P4K alpha inh, L3MBTL1 inh)
Cc1ccc(C(=O)C2=C(O)C(=O)N(c3ncccn3)C2c2ccc(Cl)cc2)o1 (stereo not given)	G9a block 10µM, L3MBTL1 inh inconclusive
CCCN1CCC(=O)N(C(CSc2ccc(C)cc2)CC(C)C)CC1 (stereo not given)	none (no result: BAZ2B block, PI5P4K alpha inh, G9a block, L3MBTL1 inh)
CN(C)c1nc(C(=O)O)nc(N2CCOCC2)n1	JMJD2A Tudor 32µM, G9a block inconclusive
Cc1ccc(NC(=O)CSc2ncnc3c2sc2ccccc23)cc1C	none (no result: PI5P4K alpha inh, L3MBTL1 inh)
Cc1c(Cc2ccccc2)c(=O)oc2c(O)c(O)ccc12	HP1b chromo inh inconclusive, BAZ2B block 40µM, JMJD2A Tudor 45µM, G9a block 4µM
COc1ccc2c(c1)c1c(c(=O)n(Cc3ccccc3)c(=O)n1Cc1cccc(Cl)c1)n2C	none (no result: PI5P4K alpha inh, L3MBTL1 inh)
CCCCCn1c(CN2CCN(c3cccc(Cl)c3)CC2)nc2c1c(=O)n(C)c(=O)n2C	BAZ2B block inconclusive, G9a block 44.7µM (no result: PI5P4K alpha inh)
COc1ccc(N2CCN(C(=O)CC34CC5CC(CC(C5)C3)C4)CC2)c([N+](=O)[O-])c1	HP1b chromo inh inconclusive, BAZ2B block 35.5µM, JMJD2A Tudor 28.2µM, G9a block inconclusive, L3MBTL1 inh inconclusive
CCC(=O)N1CCN(c2ccc(OC)cc2[N+](=O)[O-])CC1	none (no result: PI5P4K alpha inh)
CC1Sc2ccc(C(=O)Nc3ccc(S(=O)(=O)N(C)C)cc3)cc2NC1=O (stereo not given)	G9a block 31.6µM
CC(=O)NC(c1cccs1)c1cc(Cl)c2ccccc2c1O (stereo not given)	none (no result: PI5P4K alpha inh)
O=C(c1ccc(NS(=O)(=O)c2ccc(F)cc2)cc1)N1CCCCC1	G9a block 45µM
Cc1ccc(CNC(=O)CN2Cc3ccccc3C2=O)cc1	none (no result: PI5P4K alpha inh, L3MBTL1 inh)
CC(=O)c1ccc(N2CCN(C(=O)c3cc4ccc5cccnc5c4[nH]3)CC2)cc1	JMJD2A Tudor inconclusive (no result: PI5P4K alpha inh, L3MBTL1 inh)
OC[C@H]1OC(O)[C@H](O)[C@@H](O)[C@H]1O (stereo not given in full)	none
CCOC(=O)C1=C(CC)OC(N)=C(C#N)C1c1ccc(OC)c(OC)c1OC (stereo not given)	G9a block inconclusive (no result: L3MBTL1 inh)
CCOc1ccc(CNC(=O)c2cc3ccccn3n2)cc1	none (no result: PI5P4K alpha inh, L3MBTL1 inh)
O=C(CCNS(=O)(=O)c1ccc2c(c1)CCN2C(=O)C1CC1)N1CCN(c2ccc(F)cc2)CC1	JMJD2A Tudor 45µM (no result: PI5P4K alpha inh, L3MBTL1 inh)
Nc1c(-c2ccccc2)c(CN2CCOCC2)nn1-c1ccc(F)cc1	G9a block 20µM
Cc1ccccc1/C=C/C(=O)c1ccc([N+](=O)[O-])o1	HP1b chromo inh inconclusive, BAZ2B block 35.5µM, JMJD2A Tudor inconclusive
CC(N)(C(=O)O)c1ccc(S(=O)(=O)O)cc1 (stereo not given)	none (no result: HP1b chromo inh, BAZ2B block, JMJD2A Tudor, PI5P4K alpha inh, L3MBTL1 inh)

Source: PubChem (National Center for Advancing Translational Sciences (NCATS))
